Source: PubChem BioAssay (Broad Institute)
PAX8 inh HTS – PAX8 transcriptional activity inhibition; RMG-I TPO-luciferase reporter, SteadyGlo, 24 h; inhibition, % at 12.6 µM; 360,000 tested, 1.2% active;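 active = mean replicate inhibition at least 60% with every replicate also reaching 60%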;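 also: luciferase light reporting Pax8 driven TPO promoter activity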
PGC1a acetyl inh – modulators of PGC1a acetylation; U2OS PGC1a acetylation, AlphaScreen anti-acetyl-lysine; with virally co-expressed GCN5 acetyltransferase; inhibition, % at 15.6 µM; 350,000 tested, 0.17% active; AID 651687;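 active = every replicate shows inhibition of at least 40%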
Env fusion inh – HIV envelope-mediated fusion inhibition | HeLa-JRFL Env/CEM21 cell fusion, luciferase | inhibition, % at 12.3 µM | 360,000 tested, 1.1% active;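 active = mean replicate inhibition score of at least 50 and every replicate individually at or above 50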
F508del corr – correctors of CFTR F508del function in bronchial epithelial cells; CFBE cells, YFP halide quenching; stimulated with forskolin plus potentiator P3; % fluorescence drop versus neutral controls; activity (quench increase), % at 7.58 µM; 350,000 tested, 0.36% active; AID 720511;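 active = mean added fluorescence quench of at least 8% versus neutral control, with both replicates also reaching 8%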;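 also: cells transiently co-express mutant CFTR-F508del with the halide-sensitive YFP; corrector assay measuring rescue of mutant channel to the surface after 24 h compound exposure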
INS-1E GSIS act – primary screen for activators of insulin secretion dependent on glucose, INS-1E cells, GLuc reporter luminescence; INS-1E GLuc reporter insulin secretion, 2-3 h; 370,000 tested, 0.61% active; activation, % at 16.6 µM; AID 743287;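 active = lowest replicate activation of at least 40%, so every replicate reaches that level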
EWS-Fli inh – blocks EWS/Fli oncoprotein-driven transcription | A673 NR0B1-luciferase reporter, viability-normalised | inhibition, % at 12.6 µM | 350,000 tested, 0.67% active | AID 651661;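 active = mean inhibition of at least 50% after viability correction, with every replicate also passing that limit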;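 also: firefly luciferase signal divided by Alamar Blue viability fluorescence both relative to DMSO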
Large screens that a line does not name were inactive; [ ] = remark or other dose. Rows were chosen to be rich in hits. Some 2.7% of all compounds tested hit in one or more screens of this group.

C/C(=N\NC(=O)c1c(Cl)c(C)nn1C)c1ccc(NC(=O)C2CCC2)cc1	F508del corr 11
Cc1ccc(S(=O)(=O)N2CCOCC2)cc1C(=O)OCC(=O)NCc1ccc2c(c1)OCO2	none
C/C=C/c1ccc2c(c1)O[C@H](CN(C)C(=O)Nc1ccc(C(F)(F)F)cc1)[C@H](C)CN([C@H](C)CO)S2(=O)=O	none (no result: PAX8 inh HTS)
CN1[C@@H]2c3ccc(-c4ccccc4)c(=O)n3C[C@H]1[C@H](CO)[C@H]2C(=O)NC1CCCCC1	none (no result: PGC1a acetyl inh, Env fusion inh)
COc1ccc(CN(C)C[C@H]2OCCCC[C@H](C)Oc3ccc(NC(=O)CCCN(C)C)cc3C(=O)N([C@H](C)CO)C[C@H]2C)cc1	none
O=C(N[C@@H]1CC[C@H](CCNC(=O)C2CCCC2)O[C@@H]1CO)c1ccncc1	none
O=C(C[C@@H]1CC[C@H]2[C@@H](COC[C@@H](O)CN2C(=O)c2ccccc2F)O1)NCc1ccc(Cl)cc1	none (no result: Env fusion inh)
COc1ccc(S(=O)(=O)N2CCCCC2)cc1NC(=O)Cc1sc(C)nc1-c1ccc(F)cc1	Env fusion inh 80
C[C@]12C=CC(=O)C=C1CC[C@@H]1C2[C@@H](O)C[C@@]2(C)C1CC[C@]2(O)C(=O)COC(=O)CCC(=O)O (some centres not stated)	F508del corr 8.2
CCC(=O)Nc1ccc2c(c1)C(=O)N(C)[C@@H]1CC[C@@H](CC(=O)N3CCc4ccccc4C3)O[C@H]1CO2	none
COC(=O)c1[nH]c2c(c1C)C(=O)CC(c1cccc(OC)c1)C2 (configuration not stated)	PAX8 inh HTS 82, F508del corr 8.4, EWS-Fli inh 60 (no result: PGC1a acetyl inh)
O=C1CCCc2ccccc2N1Cc1ccc(Cl)cc1Cl	PGC1a acetyl inh 56 (no result: PAX8 inh HTS, Env fusion inh, F508del corr, INS-1E GSIS act, EWS-Fli inh)
CCC(=O)N1CCN(c2nc(CC)nc3sc4c(c23)CCCC4)CC1	none
COc1ccccc1NC(=O)CSc1nnc(Cc2ccccc2)o1	none (no result: PAX8 inh HTS, Env fusion inh, INS-1E GSIS act)
O=C(Nc1cccc(-c2cnc3ccccc3n2)c1)c1cccc(NC(=O)c2ccco2)c1	PAX8 inh HTS 72 (no result: F508del corr, INS-1E GSIS act, EWS-Fli inh)
CCCCCCCCN1C(=O)[C@H](CC(=O)N2CCN(C(=O)c3ccco3)CC2)C[C@@]2(C(=O)OCC)CCCC=C12	PAX8 inh HTS 86.8 (no result: PGC1a acetyl inh)
Clc1ccc(N=NN2CCOCC2)cc1	none (no result: PGC1a acetyl inh)
COc1ccc(C(C#N)CC(=O)c2ccc3c(c2)OCO3)cc1OC (configuration not stated)	F508del corr 14 (no result: PGC1a acetyl inh)
C=CCn1c(SCc2c(C)noc2C)nc2sc(C)c(C)c2c1=O	Env fusion inh 68 (no result: PAX8 inh HTS, F508del corr, EWS-Fli inh)
CSC(=S)NN=C(C)c1cccc(C)n1	PAX8 inh HTS 76, Env fusion inh inconclusive
COC(=O)[C@]1(Cc2ccccc2)N=C(c2ccc(OCCCO)cc2)O[C@@H]1c1ccccc1CN=[N+]=[N-]	none (no result: INS-1E GSIS act)
COc1ccc(Cc2nnc(-c3ccccc3)o2)cc1	INS-1E GSIS act 45.8
COc1ccc(S(=O)(=O)N(C)C[C@H]2Oc3cc(C#CC4CCCC4)ccc3S(=O)(=O)N([C@@H](C)CO)C[C@@H]2C)cc1	PAX8 inh HTS 89.7
COc1ccccc1S(=O)(=O)c1ccccc1[N+](=O)[O-]	none
Cc1noc(C)c1NC(=O)N(C)C[C@@H]1OCCCC[C@H](C)Oc2ccc(NS(=O)(=O)c3ccc(Cl)cc3)cc2C(=O)N([C@@H](C)CO)C[C@@H]1C	none
COc1cccc(S(=O)(=O)N(C)C[C@@H]2Oc3cc(C#CCC(C)C)ccc3S(=O)(=O)N([C@H](C)CO)C[C@H]2C)c1	Env fusion inh 71.0[16.7 µM] (no result: PAX8 inh HTS)
C[C@@H]1CN([C@@H](C)CO)C(=O)c2ccccc2-c2ccccc2CO[C@H]1CN(C)C(=O)c1ccccc1	none (no result: PAX8 inh HTS, Env fusion inh)
C[C@@H]1CN([C@@H](C)CO)C(=O)Cc2cc(NS(=O)(=O)c3ccc(F)cc3)ccc2O[C@@H]1CN(C)C(=O)Nc1cccc2ccccc12	none
COc1ccc(NC(=O)/C(Cl)=C(/Cl)S(=O)Cc2ccc(Cl)cc2)cn1 (configuration not stated)	PAX8 inh HTS 88, PGC1a acetyl inh 100, INS-1E GSIS act 46, EWS-Fli inh 74
COC(=O)C[C@H]1C[C@@H]2c3cc(NC(=O)CC4CC4)ccc3O[C@@H]2[C@@H](CO)O1	none
C[C@H](CO)N1C[C@H](C)[C@@H](CN(C)S(=O)(=O)c2cccs2)Oc2ccc(NC(=O)CCCCCC(=O)Nc3ccccc3N)cc2C1=O	none (no result: PAX8 inh HTS, Env fusion inh)
CCOCCOC(=O)c1[nH]c2c(c1C)C(=O)CC(c1cccs1)C2 (configuration not stated)	EWS-Fli inh 53
COC(=O)[C@@]1(CCS(=O)(=O)c2ccccc2)COC(c2ccc(OCCCO)cc2)=N1	EWS-Fli inh 80 (no result: INS-1E GSIS act)
CC1CN(CC(O)COC(c2ccccc2)c2ccccc2)CC(C)O1 (configuration not stated)	PAX8 inh HTS 120 (no result: Env fusion inh, INS-1E GSIS act)
CC=Cc1ccc2n(c1=O)C[C@H]1[C@H](CO)[C@@H](C(=O)NC3CCC3)N(CC)[C@@H]21 (mixture of isomers)	PAX8 inh HTS 87 (no result: PGC1a acetyl inh, Env fusion inh)
C[C@@H]1CN([C@@H](C)CO)S(=O)(=O)c2ccc(C#Cc3ccc(F)cc3)cc2O[C@@H]1CN(C)C(=O)NC1CCCCC1	PAX8 inh HTS 85.0
C[C@H]1CCCCO[C@@H](CN(C)Cc2ccccc2)[C@@H](C)CN([C@@H](C)CO)C(=O)c2cc(NC(=O)Nc3cccc4ccccc34)ccc2O1	Env fusion inh 110[16.7 µM], EWS-Fli inh inconclusive
Cc1noc(C)c1NC(=O)Nc1ccc2c(c1)C(=O)N([C@@H](C)CO)C[C@H](C)[C@@H](CN(C)S(=O)(=O)c1ccccc1)OCCCC[C@@H](C)O2	none
C[C@@H]1CN([C@@H](C)CO)C(=O)Cc2cc(NC(=O)C3CCCCC3)ccc2O[C@H]1CN(C)S(C)(=O)=O	none
COc1cccc(S(=O)(=O)N(C)C[C@@H]2Oc3cc(C4=CCCCC4)ccc3S(=O)(=O)N([C@@H](C)CO)C[C@H]2C)c1	PAX8 inh HTS 77
Cc1nc(NC(=O)CSc2ccc(-c3nc4ccccc4[nH]3)cn2)sc1C	INS-1E GSIS act 51 (no result: PAX8 inh HTS, PGC1a acetyl inh, Env fusion inh, F508del corr, EWS-Fli inh)
NC(=O)c1ccsc1NC(=O)CCS(=O)(=O)c1ccccc1	none (no result: PGC1a acetyl inh)
C[C@H](CO)N1C[C@H](C)[C@@H](CN(C)C(=O)Nc2ccc(F)cc2)Oc2ccc(NC(=O)C3CC3)cc2CC1=O	none (no result: PAX8 inh HTS, Env fusion inh)
COC(=O)c1sc(N)c(C(=O)OC)c1Cn1ncc(Cl)c(Cl)c1=O	PAX8 inh HTS 63 (no result: PGC1a acetyl inh)
Cc1ccc(NC(=O)CN2C(=O)NC3(CCCCCC3)C2=O)cc1Cl	none
COc1ccc(NC(=O)N(C)C[C@@H]2Oc3cc(C#CCC(C)C)ccc3S(=O)(=O)N([C@H](C)CO)C[C@@H]2C)cc1	F508del corr 9.2 (no result: Env fusion inh)
Clc1ccc(CSc2nnc(Cn3cnc4ccccc43)o2)cc1	Env fusion inh 87 (no result: F508del corr, INS-1E GSIS act, EWS-Fli inh)
CCOC(=O)c1cc(C(C)C)sc1NC(=O)COC(=O)CCS(=O)(=O)c1ccccc1	none (no result: Env fusion inh, INS-1E GSIS act)
Cc1cccc(C2Nc3ccccc3C(=O)N2c2ccccc2)n1 (configuration not stated)	none (no result: PAX8 inh HTS, Env fusion inh)
CCCCNC(=O)c1onc(CSc2ccccc2C)c1C(=O)O	F508del corr 8.3 (no result: Env fusion inh, INS-1E GSIS act)
CCCCc1c(-c2ccccc2F)ncn1CCc1ccccc1OC	Env fusion inh 65.0, INS-1E GSIS act 63.6 (no result: PGC1a acetyl inh)
CCOC(=O)[C@]12CCCC=C1N(Cc1ccco1)C(=O)[C@H](CC(=O)N1CCN(C(=O)c3ccco3)CC1)C2	none (no result: PGC1a acetyl inh)
CN(C)C(=O)C[C@@H]1CC[C@@H]2[C@H](COc3ccc(NC(=O)Nc4cccc(Cl)c4)cc3C(=O)N2C)O1	none (no result: Env fusion inh)
O=C(c1cccc(F)c1)N1C[C@@H]2[C@H](c3ccccc31)[C@@H](CO)N2C(=O)c1ccc(F)cc1	none (no result: Env fusion inh)
Fc1ccc(N2CCN(Cc3nnc(-c4ccccc4)o3)CC2)cc1	none (no result: PGC1a acetyl inh)
